About 79,000 compounds went through this panel and 15% of them were active in at least one assay; those are over-represented in the sample as a whole. Cut-off read from the data, not from the text of the source: active = growth inhibition above about 70%; inactive = the rest. Where a SMILES comes first, the peptide text is derived from it. The star is where a group is joined. Cbz = O=C(OCc1ccccc1)*
Experiments:
[1] = NCI Yeast Anticancer Drug Screen. Data for the rad50 strain (AID 155);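 note: 0% = growth of vehicle-only cultures of the same strain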; settings: S. cerevisiae rad50 strain growth inhibition; at 50.0 µM; stronger effect = higher value
Summary of the method: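 Inhibition values express reduced yeast growth in compound-treated cultures relative to vehicle-treated controls.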

[2] = NCI Yeast Anticancer Drug Screen. Data for the mec2-1 strain (AID 157); settings: S. cerevisiae mec2-1 strain, at 50.0 µM, stronger effect = higher value
Summary of the method: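 Readout is yeast growth inhibition, normalised to vehicle-treated controls, in the mec2-1 strain exposed to compound.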

[3] = NCI Yeast Anticancer Drug Screen. Data for the sgs1 mgt1 strain (AID 161);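 note: 0% = growth of cultures given vehicle only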; settings: S. cerevisiae sgs1 mgt1 strain, at 50.0 µM, stronger effect = higher value
Summary of the method: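 Growth of a repair-deficient yeast mutant was monitored after compound treatment and expressed as inhibition relative to vehicle-treated cultures.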

[4] = NCI Yeast Anticancer Drug Screen. Data for the cln2 rad14 strain (AID 165);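 note: 0% = growth equal to vehicle treated cultures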; settings: S. cerevisiae cln2 rad14 strain, at 50.0 µM, stronger effect = higher value
Summary of the method: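 Relative to vehicle controls, growth inhibition of compound-treated cln2 rad14 yeast was recorded.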

[5] = NCI Yeast Anticancer Drug Screen. Data for the bub3 strain (AID 167); settings: S. cerevisiae bub3 mutant strain, at 50.0 µM, stronger effect = higher value
Summary of the method: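 Steps: expose the mutant yeast strain to compound; grow alongside vehicle-treated cultures; measure growth; express inhibition against the vehicle cultures.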

[6] = NCI Yeast Anticancer Drug Screen. Data for the mlh1 rad18 strain (AID 175); settings: S. cerevisiae mlh1 rad18 strain growth inhibition; at 50.0 µM; stronger effect = higher value
Summary of the method: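 Test agents were incubated with a yeast strain of defined genotype (DNA damage repair defect). Inhibition of growth was derived by comparison with vehicle-exposed cultures.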

Measured: growth inhibition

CCCCCCNC(=O)CCC(NC(=O)c1ccc(N(C)Cc2cnc3nc(N)nc(N)c3n2)cc1)C(=O)NCCCCCC (stereo unspecified)
inactive: [1] 18.2% | [2] 17.1% | [3] 19.1% | [4] 19.9% | [5] 25.4% | [6] 28.2%

Cc1ccc(-c2nnc(CCCCCCCCc3nnc(-c4ccc(C)cc4O)n3N)n2N)c(O)c1
inactive: [1] 9.2% | [2] -21.9% | [3] 3.75% | [4] 7.5% | [5] 1.75% | [6] 0.5%

COC(=O)N1c2ccccc2N(C(=O)OC)c2c1oc1ccccc1c2=O
inactive: [1] 38.2% | [2] 12.6% | [3] 33.6% | [4] 7.3% | [5] 26.5% | [6] 31.9%

O=c1c(-c2c(-c3ccccc3)oc3ccc(Cl)cc3c2=O)c(-c2ccccc2)oc2ccc(Cl)cc12
inactive: [1] 18.9% | [2] 3.9% | [3] 5.3% | [4] 7.25% | [5] 17.3% | [6] 3.75%

CCCc1c(C(=O)OCC)[nH]c(C(=O)CCC(=O)c2[nH]c(C(=O)OCC)c(CCC)c2C(=O)OCC)c1C(=O)OCC
inactive: [1] 20.2% | [2] -13.5% | [3] -10.9% | [4] -19.4% | [5] -15.7% | [6] 2.35%

COC(=N)C(C)C
inactive: [1] 26.4% | [2] 14.9% | [3] 4.9% | [4] 13.1% | [5] -6.2% | [6] 22.6%

Nc1nc(N)c2ccccc2n1
inactive: [1] -11.3% | [2] 13.8% | [3] -5.2% | [4] -0.5% | [5] -6.9% | [6] -1.7%

CN1CCC(c2ccccc2)(c2ccccc2)OC1
inactive: [1] 3.7% | [2] 6.85% | [3] 6.9% | [4] -8.45% | [5] 9.95% | [6] 5.15%

O=c1[nH]cnc2ncnn12
inactive: [1] 20% | [2] 4.2% | [3] 9.65% | [4] 19.2% | [5] 21% | [6] 16.4%

Cc1csc(-n2nc(C)cc2C)n1
inactive: [1] -5.35% | [2] -23.1% | [3] -37.2% | [4] 6.75% | [5] -30.9% | [6] -6.05%

Cc1cc(=O)c2ccccc2o1
inactive: [1] -5.15% | [2] -7.75% | [3] -1.3% | [4] -0.1% | [5] -18.9% | [6] -13.7%

CC(C(=O)O)C(C)C(=O)Nc1ccccc1 (stereo unspecified)
inactive: [1] 33.9% | [2] 6.15% | [3] 11.1% | [4] 24.4% | [5] 1.5% | [6] 28.4%

CC(C)(C)NC(=O)Oc1ccc(-c2ccccc2)cc1
inactive: [1] 4.75% | [2] 26.6% | [3] 33% | [4] -4.45% | [5] 18.2% | [6] 32.9%

COC(CNc1nc2c(s1)c1c(O)c3c(O)c(C)c4c(c32)C(=O)C(C)(O/C=C\C(OC)C(C)C(OC(C)=O)C(C)C(O)C(C)C(O)C(C)/C=C/C=C(/C)C(=O)N1)O4)OC (stereo unspecified)
inactive: [1] 6.15% | [2] -5.6% | [3] -13% | [4] 14.3% | [5] -15.6% | [6] -4.65%

O=C(O)c1c2ccccc2nc2ccccc12
inactive: [1] -17.6% | [2] -17.9% | [3] -17.9% | [4] -34.5% | [5] 15.2% | [6] 57%

O=C(O)c1cccc(S(=O)(=O)NCCO)c1
inactive: [1] -11.3% | [2] -8.25% | [3] -20.8% | [4] -1.9% | [5] -36.1% | [6] 8.5%

CC(C)=C1C(=O)N(C)C(=O)C1C(N)=O (stereo unspecified)
inactive: [1] 0.1% | [2] 1.85% | [3] -15.9% | [4] -6.05% | [5] 2.85% | [6] 11.4%

CCCCc1ccc(-n2c(C)nc3[nH]cc(C)c3c2=N)cc1
inactive: [1] -1.35% | [2] -10.9% | [3] -3.5% | [4] -1.75% | [5] -2.5% | [6] -3.75%

CCOC(=O)C1C(c2ccc(N(C)C)cc2)c2cc3c(cc2OC1(C)N1CCCC1)OCO3 (stereo unspecified)
inactive: [1] -13.6% | [2] 9.1% | [3] -2.1% | [4] 14.3% | [5] -3.15% | [6] 2.85%

Cc1ccc(S(=O)(=O)OC2CCCCCC2c2ccccc2)cc1 (stereo unspecified)
inactive: [1] 7.85% | [2] -5.1% | [3] 0.05% | [4] -42.5% | [5] -2.75% | [6] -3.55%

Cc1cnc2nc(C)c(C)nc2n1
inactive: [1] 12.3% | [2] 1.55% | [3] 2.35% | [4] -0.95% | [5] -0.85% | [6] 4.95%

CC(C)(C)OC(=O)N1CC(C)(C)N2C(=O)C3(CCCO3)C12 (stereo unspecified)
inactive: [1] -4.3% | [2] -9.85% | [3] -7.15% | [4] -0.4% | [5] -16.6% | [6] 5.65%

N#Cc1cnc(SCC(=O)O)nc1N
inactive: [1] -27.2% | [2] -39.6% | [3] -15.5% | [4] 8.8% | [5] -36.2% | [6] -13.4%

CCCCNC(=O)C(c1ccccc1)c1ccccc1
inactive: [1] 22.1% | [2] 14.9% | [3] 10.8% | [4] -12.3% | [5] 14.3% | [6] 4.2%

COC(=O)/C=C(/Nc1ccccc1C(=O)O)C(=O)OC
inactive: [1] -5.55% | [2] 20.1% | [3] -5.15% | [4] 2.85% | [5] -16.1% | [6] -21.1%

O=C1CCc2cc3c(cc21)OCO3
inactive: [1] 4.8% | [2] -33.8% | [3] -3.95% | [4] -9.35% | [5] 6.7% | [6] -6.15%

CC/C=C\C/C=C\C/C=C\CCCCCCCC(=O)OC(COC(=O)CCCCCCCCCCCCCCCCC)COC1OC(CO)C(O)C(O)C1O (stereo unspecified)
inactive: [1] 38.4% | [2] 8.55% | [3] 31.8% | [4] -3.4% | [5] 32.2% | [6] 33.4%

O=C1OC(c2ccccc2)=N/C1=C\c1ccc(F)cc1
inactive: [1] -10.4% | [2] -17.5% | [3] -1.75% | [4] -10.2% | [5] -19.3% | [6] -3.75%

O=C(Nc1cc(C(F)(F)F)ccc1Cl)c1ccccc1F
inactive: [1] 17.1% | [2] 29.1% | [3] -6.95% | [4] -9.15% | [5] 34.9% | [6] 18.6%

O=C1CCC(c2nc3ccccc3o2)C(=O)N1 (stereo unspecified)
inactive: [1] -5.1% | [2] -20.5% | [3] -10.6% | [4] 0.65% | [5] -11.2% | [6] -13.7%

CC(C)N(CCC#N)C(=S)Nc1cccc2ccccc12
inactive: [1] 17.1% | [2] 10.1% | [3] 19.6% | [4] 14.9% | [5] 12.2% | [6] -8.2%

CC1=CC2N(C=C1)C(c1cccc([N+](=O)[O-])c1)=NON2c1cc(C)ccn1 (stereo unspecified)
inactive: [1] 7.05% | [2] 0.95% | [3] 6.85% | [4] 13.6% | [5] -1% | [6] 23.9%

C=C[C@@]1(C)CC2CC[C@]3(C)C(C)=CC(=O)CC3[C@]2(C)CC1O (stereo partly specified)
inactive: [1] 6.9% | [2] 3.3% | [3] 22.7% | [4] -20.3% | [5] 13% | [6] 10.4%

CC(c1ccccc1)C(C)(C#N)c1ccccc1 (stereo unspecified)
inactive: [1] 2.8% | [2] 23.1% | [3] 15.8% | [4] 33.5% | [5] 10.5% | [6] 40.4%

Cc1ccc(NC2=CC(=O)C(=O)c3ccccc32)cc1C
inactive: [1] 35% | [2] 13.1% | [3] 19.4% | [4] 11.4% | [5] 34% | [6] 26.5%

CC1=NN(C(=O)c2ccc(Cl)cc2)C(=O)/C1=C/c1ccco1
inactive: [1] -8.85% | [2] -28.9% | [3] -22.6% | [4] 9.25% | [5] -2.7% | [6] -24.1%

CCOC(=O)CCC(NC(=O)C(CCC(=O)OCC)NC(=O)OCc1ccccc1)C(=O)O (stereo unspecified) (tested in a mixture with another compound) (Cbz-Glu(OEt)-Glu(OEt)-OH; configuration not given here)
inactive: [1] -43.5% | [2] 1.15% | [3] -11.2% | [4] -34.9% | [5] -52.9% | [6] 38.6%

O=C1N(c2ccccc2)C2(O)C(=O)c3ccccc3C2(O)N1c1ccccc1 (stereo unspecified)
inactive: [1] -10% | [2] -2.15% | [3] 15.6% | [4] 16.5% | [5] 3.1% | [6] -4.5%

CCOC(=O)c1ncn(C2OC(CO)C(O)C2O)c1N (stereo unspecified)
inactive: [1] 19.5% | [2] 1.6% | [3] 31.4% | [4] 12.3% | [5] 14.2% | [6] 25.2%

CC(C)N1C(=O)c2ccccc2C1=O
inactive: [1] 26.8% | [2] 22.1% | [3] 14.7% | [4] 19.8% | [5] 15.1% | [6] 14.3%

N#C/C(=C\NC(=S)Nc1ccccc1Cl)C(=O)c1ccc2ccccc2c1
inactive: [1] -24.4% | [2] -18% | [3] 0.7% | [4] 13.3% | [5] -35.6% | [6] -28.8%
